# Measured values from the supplement of paper PMC6555819.
# Experiments:
# Test in all cases: PBM binding z-score (relative to random genomic background probes); higher = stronger binding; sequences stand for … in GC…GCGATTGACAGCGTAGAATGAAGG
# [1] = test system: FXR:RXRa (NR concentration 270 nM, RXRa partner concentration 90 nM)
# Summary of the method: (§1)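 Binding z-scores were set against random background probes. The data came from custom Agilent 4×180K protein-binding microarrays carrying double-stranded probes with 34-nt variable regions, incubated 1 h with ligand-free nuclear receptor dimers. Partner-specific antibodies detected binding, and scanned fluorescence was regression-normalized.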
# [2] = test system: LXRa:RXRa (NR concentration 270 nM, RXRa partner concentration 90 nM)
# Summary of the method: as §1
# [3] = test system: LXRa homodimer (NR concentration 270 nM)
# Summary of the method: as §1
# [4] = test system: LXRb:RXRa (NR concentration 270 nM, RXRa partner concentration 90 nM)
# Summary of the method: as §1
# [5] = test system: LXRb homodimer (NR concentration 270 nM)
# Summary of the method: as §1
# [6] = test system: PPARa:RXRa (NR concentration 270 nM, RXRa partner concentration 90 nM)
# Summary of the method: as §1
# [7] = test system: PPARg:RXRa (NR concentration 180 nM, RXRa partner concentration 90 nM)
# Summary of the method: as §1
# [8] = test system: PPARg:RXRa 270nM:90nM, anti-RXR (NR concentration 270 nM, RXRa partner concentration 90 nM)
# Summary of the method: as §1
# [9] = test system: PPARg:RXRa 30nM:10nM, anti-RXR (NR concentration 30 nM, RXRa partner concentration 10 nM)
# Summary of the method: as §1
# [10] = test system: PPARg:RXRa 90nM:30nM, anti-RXR (NR concentration 90 nM, RXRa partner concentration 30 nM)
# Summary of the method: as §1
Sequence,PBM binding z-score [1],PBM binding z-score [2],PBM binding z-score [3],PBM binding z-score [4],PBM binding z-score [5],PBM binding z-score [6],PBM binding z-score [7],PBM binding z-score [8],PBM binding z-score [9],PBM binding z-score [10]
CCTCGGAGGACAACAGGAGGTCAGAGCTGCCAGA,1.12,2.26,1.95,1.36,-0.474,1.99,0.527,0.477,-0.553,0.529
CAAACTAGGTCACAGATGTCAAAGTCCGTGCGTA,3.99,3.51,0.769,2.81,0.443,5.44,8.76,7.33,5.52,7.25
ACTTACGGGTCAACGAGTTTATAGCACGCGTATA,6.09,4.46,1.02,4.03,0.714,5.4,5.37,5.02,2.4,4.12
TAGCCTGGGTCATTGGGCCAGTATAGTACGCATC,3.3,1.88,-0.677,1.36,-0.556,4.11,3.81,3.62,0.89,2.1
AGAATGAGGTTAAGATCATGGAAACAGAATACAT,2.01,1.71,-0.0716,1.88,-0.112,3.44,2.5,2.38,0.804,1.82
TCATGTAGGTAATACAGGTGAAAGTCGGCATCTA,0.0966,0.506,0.125,0.469,-0.485,1.63,1.15,1.94,2.84,2.25
TCTTGTAGATCAACAAGAGGTTAAGAAAGATCGA,0.445,2.13,0.311,1.41,-0.334,1.96,0.437,1.19,2.15,1.59
TATGCAGGGTCAAAGGCCAGAGTACGAATGTCGA,7.19,5.51,1.34,4.46,0.828,6.1,7.42,6.8,4.59,6.57
TGTCAAAGTTGAAAGGTAACGTAAGTATCCACAC,1.27,1.12,-0.229,1.38,-0.452,3.49,5.4,5.19,2.72,4.73
CCTTACGGGTCACTCCAGGTTATAACATCGGAGT,4.88,7.46,2.11,5.8,0.0817,4.74,3.9,3.91,1.29,2.8
TCTCGTAGATCAATAGAGGTTAAGAAAGTGCGCT,0.399,3.34,0.504,1.71,-0.598,1.62,-0.218,1.6,2.83,2.12
TGAATGAGGCTATAAGATCAGGGAACGTTGCAAA,-0.518,-0.611,-0.669,-0.726,-0.998,-0.176,0.387,0.203,0.0907,-0.0194
TGAATGAGGTTATAAGATCAGGGGACGTTGCAAA,1.42,1.51,-0.106,1.61,0.309,2.73,1.65,1.96,0.887,1.28
AGAACGAGGGCAATGAGTTTATAGCACGGGTGGC,0.163,0.317,-0.472,-0.145,-0.322,1.25,1.55,0.876,0.119,0.36
ACTAGCAGGCCAAGGGTCACTCACGATTAGTCCG,2.5,2.67,0.186,2.74,-0.177,4.69,7.31,6.69,5.72,6.89
CAAACTAGGTCACCGGAACGTCAAAGTCCGCATG,4.29,3.3,0.469,2.42,0.773,5.75,8.87,7.2,4.82,6.94
CCTACCGGGCCACGAAAGGTCATTGATTCAGTGA,3.59,5.17,5.04,4.36,0.399,4.26,1.96,2.98,0.636,1.92
CCTTACGTGTCACTGACAGGTTATAGCATTTGGA,0.791,1.07,0.634,1.18,0.446,1.29,0.601,0.469,0.356,0.704
CTACCAAGGTGAACAAGGTCGTTGATTACTATTC,1.47,1.38,0.19,1.91,-0.383,2.45,1.12,1.4,0.0996,0.622
AGTCAAAGTTCACTAGGTAACGCAAGATTCAGCT,5.26,4.86,2.69,2.93,0.956,4.83,7.22,6.82,3.62,6.03
GGAACGAGGGCAAGTTGCTAGCAGAGTTTGATGG,0.687,0.359,-0.44,0.0629,-0.392,1.48,0.841,1.04,-0.453,0.0808
GAATATAGGTAATACAAGGTGAAAGTCCGATTGT,1.61,2.61,0.76,1.01,0.0272,2.77,3.39,3,0.987,2
CCTACTGGGCCACGAAAGGTCATGGATTCAGTGA,3.62,5.06,3.79,4.07,0.209,4.97,4.97,5.27,2.28,4.77
GCAGCTAGGTCAACTGATGGTCAGCTAAAGCTCG,3.76,2.29,-0.24,1.56,-0.578,3.37,2.48,3.01,0.457,1.89
TCATATAGGTAAATGCTAGGTGGAAGTCCGATCT,0.532,0.496,0.0241,0.66,-0.216,0.983,0.493,2.41,3.84,2.88

Sequence,PBM binding z-score [1],PBM binding z-score [2],PBM binding z-score [3],PBM binding z-score [4],PBM binding z-score [5],PBM binding z-score [6],PBM binding z-score [7],PBM binding z-score [8],PBM binding z-score [9],PBM binding z-score [10]
ATATGTAAGTTAGCTGGGGTCATTCAGACTAGGC,4.05,3.87,1.64,4.47,0.895,4.17,1.49,2.48,0.721,1.49
ATCTCTAGGTAACCATGTTCAGTGAATGCCGAAC,0.171,0.321,0.00917,0.435,0.529,0.518,0.664,0.662,0.044,0.484
TGTAGTTGGTCAAAGGTCACACACTCGAAATGCG,5.82,5.9,3.8,5.42,1.98,6.69,11,9.78,10.1,11.7
CAGCCTAGGTCAGCGCCAGTATAGGAGGAACGTT,1.62,1.05,-0.445,0.71,-0.863,1.92,0.956,1.24,-0.327,0.61
GGAACGAGGGCATGTTGATAGCAGAGTTTGATGG,0.438,-0.0957,0.0371,0.12,-0.293,0.843,0.848,0.668,0.0112,-0.104
ACAGACAGGTGAGTGAAGGTAACTCAACTGGACG,0.515,-0.0792,-0.448,-0.39,-0.735,-0.0249,0.821,0.143,0.0922,-0.0513
ATATGTAGGTTAGCTGGGGTCATACAGACTAGGC,5.27,5.79,2.45,4.74,0.852,5.2,6,5.38,2.74,4.94
CCTCGGTGGACAGAAGGTCAGAGCTGTCCGCTTT,1.33,1.62,-0.089,0.847,-0.688,1.75,0.418,2.42,-0.194,1.62
CGTCCAATGTCAGCAGGTCAGTGAAAGCGACGTG,0.418,0.255,-0.0257,0.392,-0.161,1.22,0.115,0.0995,-0.882,-0.158
TAGCCTAGGTCAGATCGGGTCAGTATACGCTATA,2.96,2.75,0.202,2.43,-0.00739,2.8,1.19,1.5,0.171,1.08
ATATGTAGGTTAGCTGGGGTCATTCAAACTAGGC,5.07,5.84,3.67,5.17,1.92,5.21,5.74,5.36,2.92,4.91
GCATATAGATAATACAAGGTGAAAGTCCGATTGT,0.079,0.0374,0.245,0.117,-0.118,0.578,1.21,0.513,0.278,0.522
ACAAGTTGGTCAGCTGAGGTCACACACAATTCGG,3.12,3.24,2.34,3.77,0.506,3.78,2.28,2.38,0.435,1.74
TCATATAGGTAATACAGGTGCAAGTCGGCATCTA,0.658,1.85,0.544,0.742,0.358,1.45,1.07,2.35,3.75,3.08
CCTCACGGGTCACTCCAGGTTATAGCATCGGAGT,4.64,7.34,1.76,5.28,0.129,4.16,2.19,2.85,0.902,1.92
TCTTGTAGATCAATAGAGGTCAAGAAAGTGCGCT,3.34,5.24,3.98,4.27,1.1,4.19,1.36,3.32,3.08,3.18
TCACATAGGTAAAGGTGAAAGTCGAACGATATGA,1.25,1.8,0.139,1.69,-0.00674,3.07,2.67,3.48,4.04,3.75
TCATATAGGTAAATAGGTGAAAGTCCGTAAGTTA,1.38,1.32,0.298,1.06,-0.103,3.79,5.17,5.12,4.83,5.34
TCTCGGAGGACACGAAGGTCACAGCTTTCCAGAG,2.69,2.82,1.52,2.65,-0.279,3.64,1.64,3.1,2.74,2.74
ACTTACGGGTCAACGAGATTATAGCACGCGTATA,6.86,4.16,0.415,3.82,1.09,5.71,5.29,5.21,2.2,4.07
GGATCGAGGGCAAAGTTGATAGCATCTGTCGACG,1.65,1.21,-0.00761,0.937,-0.138,4.37,7.25,7.18,5.86,8.27
AGTCAAAGTTCACAAGGTAACGTAAGATTCAGCT,6.12,5.7,3.55,3.65,1.1,4.75,6.96,6.42,3.67,5.78
TCTCGGAGGACACGAAAGGTCAGGGCTCGACATC,3.31,3.84,3.08,3.5,0.0689,3.95,1.6,2.91,2.57,2.76
CCTAGCAGGACAGGGTCACTCAAGCATTTCGCTT,2.28,1.99,-0.28,2.4,-0.799,3.41,0.993,1.68,-0.413,0.404
